Data reported in PubChem BioAssay AID1851 (National Center for Advancing Translational Sciences (NCATS), 2009).
Out of some 16,000 compounds screened, about 2,600 (16%) were called active. Not shown: some 20% with an inconclusive outcome. The list is a sample of the results. A number with no mark means an inactive call. The call rests on the fitted dose curve; in most records, active means well fitted curve in the direction sought with a large enough effect; inconclusive means small, poorly fitted or top-dose-only effect, or effect the other way; inactive means no such curve, though single readings can be large or run the other way. Peptide text beside a SMILES is read from it. * marks the point of attachment. PhAc = O=C(Cc1ccccc1)*; OBn = c1ccc(CO*)cc1

target: Cytochrome P450 2D6 (Homo sapiens) (UniProt P10635); experiment: Cytochrome panel assay with activity outcomes; conditions: recombinant CYP, pro-luciferin dealkylation, luminescence, p450-cyp2d6; series mostly up to 57.1 µM
On the % scale 0 is the no-effect control and ±100 the full control effect.

Sequence of Cytochrome P450 2D6 (Homo sapiens) (P10635 whole entry, looked up): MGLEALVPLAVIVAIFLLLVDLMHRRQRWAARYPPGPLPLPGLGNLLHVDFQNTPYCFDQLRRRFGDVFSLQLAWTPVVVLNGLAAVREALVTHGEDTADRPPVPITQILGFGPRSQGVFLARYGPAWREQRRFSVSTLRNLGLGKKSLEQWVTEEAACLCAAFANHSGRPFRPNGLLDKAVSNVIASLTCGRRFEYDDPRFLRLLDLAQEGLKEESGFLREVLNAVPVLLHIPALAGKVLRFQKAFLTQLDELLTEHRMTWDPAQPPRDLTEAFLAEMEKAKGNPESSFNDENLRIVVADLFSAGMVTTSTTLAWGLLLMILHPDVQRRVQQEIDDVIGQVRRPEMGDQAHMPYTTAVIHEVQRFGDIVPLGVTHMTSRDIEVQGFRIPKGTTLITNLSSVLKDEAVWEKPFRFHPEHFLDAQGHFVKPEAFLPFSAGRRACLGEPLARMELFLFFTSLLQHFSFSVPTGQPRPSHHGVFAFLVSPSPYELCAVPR

| SMILES | AC50 | activity, negative = inhibition |
| --- | --- | --- |
| O=C(NC1CCCC1)C(c1ccsc1)N(Cc1ccccc1)C(=O)Cc1cccs1 (stereo not drawn) | 12.6 µM (active) | – |
| CN1CCN(c2ncc3nc(-c4cc(F)cc(F)c4)c(=O)n(Cc4cccs4)c3n2)CC1 | inactive | – |
| O=c1ccc(-c2ccccc2)n[nH]1 | – | 2.58% [at 11.4 µM] |
| CC(C)(C)NC(=O)C(=O)NNC(=O)c1ccccc1 | inactive | – |
| c1ccc(C(c2ccccc2)N2CCC3(CCNCC3)CC2)cc1 | inactive | – |
| CC(C)c1ccc2c(c1)C(c1ccc(N3CCOCC3)cc1)=NNC(c1cccs1)=N2 | 7.08 µM (active) | – |
| CCC(C)NC(=O)C1CCCN(C(=O)NC2CCCCC2)C1 (stereo not drawn) | inactive | – |
| C/C(=N\NC(=O)c1cccc(F)c1)c1ccc(Br)s1 | inactive | – |
| CC(=O)[C@@H]1[C@@H]2C(=O)N(C3CCCCC3)C(=O)[C@@H]2C2c3ccccc3C=CN21 (stereo partly drawn) | inactive | – |
| Cc1ccc(Cn2cccc(NC(=O)NCc3ccccc3)c2=O)cc1 | inactive | – |
| O=C(NC(=S)Nc1cccc(Cl)c1N1CCCC1)c1ccc(-c2cccc([N+](=O)[O-])c2)o1 | inactive | – |
| CC(C)CCNC(=S)NC1CCCC1 | inactive | – |
| O=C(NOC(=O)c1cc(Br)ccc1Cl)c1cccs1 | inactive | – |
| C/C=C\C1=C(CO)C(=O)C2O[C@]2(CC=C(C)C)C1=O (stereo partly drawn) | – | 0.497% [at 11.4 µM] |
| CCOc1ccc(C(F)(F)F)cc1NC(C)=O | inactive | – |
| CSCC[C@H](NC(=O)CC(C)(C)C)c1nc2ccccc2[nH]1 | inactive | – |
| Cc1cccc(C)c1NC(=S)NC(=O)CCc1ccccc1 | inactive | – |
| COc1ccc(Oc2ncc3nc(CCc4ccccc4)c(=O)n(CCC#N)c3n2)cc1 | inactive | – |
| O=C(N/N=C/c1cccc(OC2CSC2)c1)c1ccccc1O | inactive | – |
| CC(=O)OCC(=O)[C@@]1(O)CC[C@@H]2[C@H]3CCC4=CC(=O)CC[C@]4(C)[C@]3(F)[C@@H](O)C[C@@]21C | inactive | – |
| Cc1ccc(NCCC(=O)c2ccc(Cl)cc2)cc1C | inactive | – |
| CN(C)Cc1cc(C(C)(C)C)ccc1-c1ccc(C(C)(C)C)cc1CN(C)C | – | 4.2% [at 11.4 µM] |
| CC(C)N(C(=O)CSc1nc2ccccc2n1-c1ccccc1)C(C)C | inactive | – |
| COC(=O)[C@H](Cc1ccccc1)NC(=O)N1CCN(Cc2ccccc2)CC1 | 11.2 µM (active) | – |

| SMILES | AC50 | activity, negative = inhibition |
| --- | --- | --- |
| O=C(O)c1nnsc1-c1csnn1 | – | -6.92% [at 11.4 µM] |
| COc1ccc(/C=N/NC(=O)c2ccccc2)cc1CN1CCN(c2ccc(F)cc2)CC1 | 25.1 µM (active) | – |
| CCNc1ncc2nc(-c3cccs3)c(=O)n(CCC#N)c2n1 | 1.26 µM (active) | – |
| Cn1c(=O)c2[nH]c(C3CCCC3)nc2n(C)c1=O | inactive | – |
| CS(=O)(=O)Nc1cccc(-c2nc(Nc3ccncc3)c3ccccc3n2)c1 | 20 µM (active) | – |
| CS(=O)(=O)c1ccc(/C=N\NC(N)=S)cc1 | – | 9.53% [at 11.4 µM] |
| COc1ccc(CNc2ncncc2-c2ccc3c(c2)OCO3)c(OC)c1 | 0.794 µM (active) | – |
| CC(=O)c1cccc(NC=C2C(=O)OC3(CCCCC3)OC2=O)c1 | inactive | – |
| CO[C@H]1COC(=O)[C@H](C)NC(=O)C/C=C\[C@@H](C)[C@@H](NS(=O)(=O)c2ccc(C)cc2)COC(=O)[C@H](OCc2ccccc2)/C=C\[C@@H]1C | – | -11.2% [at 11.4 µM] |
| Cc1noc(NS(=O)(=O)c2ccc(NC(=O)CC34CC5CC(CC(Br)(C5)C3)C4)cc2)c1C | inactive | – |
| COc1ccc(Cl)cc1NC(=O)NCCCl | inactive | – |
| COc1ccc2c(c1)C(=NN)c1cc(OC)ccc1-2 | 22.4 µM (active) | – |
| CCOC(=O)c1c(C(C)(C)C)oc2ccc(O)cc12 | 14.1 µM (active) | – |
| COc1ccc(CCNC[C@H](O)c2ccc(O)cc2)cc1OC | inactive | – |
| NC(=O)NC(=O)Nc1ccccc1Cl | inactive | – |
| O=c1c2ccccc2nnn1CSc1nnc(COc2ccc(Cl)cc2)n1Cc1ccco1 | inactive | – |
| CCc1ccc(C(=O)N2CCC(c3nc4ccccc4s3)CC2)cc1 | inactive | – |
| CCOC(=O)Cc1cc(=O)n2[nH]c(C)c(C#N)c2n1 | inactive | – |
| O=C(CSCc1ccc(Cl)cc1)Nc1nccs1 | 5.62 µM (active) | – |
| COC(=O)c1ccc(OCC2c3cc(OC)c(OC)cc3CCN2C(=O)C2CC2)cc1 (stereo not drawn) | inactive | – |
| CC1(C)N=C(N)N=C(N)N1c1cccc(CSc2ccccc2)c1 | 0.251 µM (active) | – |
| Cc1[nH]nc(N2CCCCCC2)c1[N+](=O)[O-] | 15.8 µM (active) | – |
| Cc1ccc(-n2c(SCc3ccc([N+](=O)[O-])cc3)nc3ccccc3c2=O)cc1 | inactive | – |
| Cc1n[nH]c(=O)[nH]c1=O | inactive | – |

| SMILES | AC50 | activity, negative = inhibition |
| --- | --- | --- |
| CCNc1ncc2nc(-c3cc(F)cc(F)c3)c(=O)n(Cc3cccs3)c2n1 | inactive | – |
| COc1cc(/C=N/O)cc(Br)c1OCc1cccc(Cl)c1 | inactive | – |
| COc1ccc(CNC(=O)C(c2ccc(C)cc2)N(Cc2cccs2)C(=O)c2ccc3c(c2)OCCO3)cc1 (stereo not drawn) | inactive | – |
| CS[C@@H](CC(=O)O)C(=O)O | – | -10.1% [at 11.4 µM] |
| O=C(CNC(=O)Cc1ccccc1)NCC(=O)OCc1ccccc1 (PhAc-Gly-Gly-OBn) | inactive | – |
| C/C(CCN1CCc2nc(-c3ccccc3)c(-c3ccccc3)cc2C1)=N\O[C@@H](C)CN1CCCCc2nc(C)c(C)cc21 | – | -4.1% [at 11.4 µM] |
| CO[C@@H]1COC(=O)C/C=C\[C@@H](C)[C@@H]2C=C[C@H](O)[C@@H](COC(=O)CCC[C@H]1C)O2 | – | 4.34% [at 11.4 µM] |
| Cc1cc(C)n(-c2nc(NC(C)(C)C)nc(NC(C)(C)C)n2)n1 | inactive | – |
| O=C1C2=C(Nc3cc([N+](=O)[O-])ccc3N2)O[C@@H]1c1c[nH]c2ccc(COc3ccccc3)cc12 | – | 5.7% [at 11.4 µM] |
| CN(C)S(=O)(=O)c1nc(Cl)c2[nH]cnc2n1 | – | 9.4% [at 11.4 µM] |
| Cc1ccc(S(=O)(=O)/C=C\C#N)cc1 | 0.0158 µM (active) | – |
| CN(C)CCSCCO | – | 7.16% [at 11.4 µM] |
| O=C(O)Cc1ccc2c(c1)N(S(=O)(=O)c1cccc(C(F)(F)F)c1)CC(C(=O)O)O2 (stereo not drawn) | inactive | – |
| CN1CCN(S(=O)(=O)c2cc([N+](=O)[O-])ccc2N2CCCCCC2)CC1 | inactive | – |
| O=c1cc(CN2CCN(c3ccc(F)cc3)CC2)c2cc3c(cc2o1)CCCC3 | inactive | – |
| CCOC(OCC)P(=O)(O)CCCNCc1ccc(Cl)c(Cl)c1 | inactive | – |
| COc1ccccc1C(=O)N1CCN(c2ccccn2)CC1 | inactive | – |
| Nc1nc2c(c(=O)[nH]1)N(C=O)[C@H](CNc1ccc(C(=O)N[C@@H](CCC(=O)O)C(=O)O)cc1)CN2 | – | 2.81% [at 25.6 µM] |
| Cc1cc(C)n(-c2ccc(C(=O)Nc3cc(C(F)(F)F)ccc3N3CCOCC3)cc2)n1 | inactive | – |
| CCOCC(=O)Nc1cc(-c2cn3cccnc3n2)ccc1C | inactive | – |
| COC(=O)C/C=C\[C@@H](C)[C@@H](CO)NS(=O)(=O)c1ccc(C)cc1 | – | -2.05% [at 11.4 µM] |
| Brc1[nH]nc2ccccc12 | inactive | – |
| O=C(O)c1cc(=O)c2c(OCC(O)COc3cccc4oc(C(=O)O)cc(=O)c34)cccc2o1 | inactive | – |
| O=c1cnc2cnc(N3CCOCC3)nc2n1C[C@H]1CCCO1 | inactive | – |

| SMILES | AC50 | activity, negative = inhibition |
| --- | --- | --- |
| COc1ccccc1NC(=O)CCc1c(C)[nH]c(=O)c(C#N)c1C | inactive | – |
| CCOC(=O)c1c(C)[nH]c(C)c1C(=O)COC(=O)c1ccc(S(=O)(=O)N(CC)CC)cc1 | 28.2 µM (active) | – |
| CN(C)C(=O)c1ccc(-c2cncnc2NCc2cccnc2)cc1 | inactive | – |
| CCc1cc2cc(C)c(C)cc2nc1SCC(=O)NNC(=O)c1ccco1 | inactive | – |
| Cc1cccc(Nc2ccccc2C(=O)O)c1C | inactive | – |
| COc1cccc(-c2cncnc2NCCc2cnc[nH]2)c1 | 7.94 µM (active) | – |
| O=C(Oc1ccccc1)N1CCC2(CC1)CN(c1ccncc1)C2 | inactive | – |
| COc1ccc(C)cc1NC(=O)c1cc2cc3ccc(C)cc3nc2o1 | inactive | – |
| CC(=O)Nc1ccc(N2CCCCC2)cc1 | inactive | – |
| O=C1CN2CCN(CC2)CC(=O)Nc2ccc(cc2)S(=O)(=O)c2ccc(cc2)NC(=O)CN2CCN(CC2)CC(=O)Nc2ccc(cc2)S(=O)(=O)c2ccc(cc2)N1 | – | 0.0037% [at 11.4 µM] |
| O=c1cc(N2CCC(Cc3ccccc3)CC2)[nH]c(=O)n1C1CCCCC1 | inactive | – |
| CC[N+](CC)(CC)CC | inactive | – |
| Cc1ccccc1-c1nc(-c2ccc(NC(=O)c3cccs3)cc2)no1 | inactive | – |
| CCCCOC(=O)C1=C(C)Nc2ncnn2C1c1cc(OC)ccc1OC (stereo not drawn) | inactive | – |
| CCN(CC)c1ncnc2c1sc1nc(C)cc(C)c12 | inactive | – |
| COc1ccc(Oc2nc(C)cc(C)c2S(C)(=O)=O)cc1 | inactive | – |
| Cc1ccc(/C=C2\Sc3ccccc3C2=O)s1 | 15.8 µM (active) | – |
| O=C(c1ccco1)N1CCC2(CC1)CN(c1cccc(-c3ccccc3)c1)C2 | inactive | – |
| COc1ccc(NC(=O)c2cc3n(n2)C(C(F)(F)F)CC(c2ccc4c(c2)OCO4)N3)cc1OC (stereo not drawn) | inactive | – |
| Cn1c(N)c(C(=O)CSc2ccc3c(c2)OCCO3)c(=O)n(C)c1=O | inactive | – |
| Cc1cc(N(CN2CCCC2=O)C(=O)c2ccc(F)cc2)no1 | inactive | – |
